This is one part of a sample in which the strongest signals are shown more often than they occur.
Legend:
Assay in all cases: glycan array binding signal (z-score within array); higher = stronger binding
Details in all cases: glycan notation: IUPAC condensed, linker removed
[1] = molecular target: Fuc(a1-2)Gal(b1-4)GlcNAc(b1-3)Gal(b1-4)GlcNAc(b1-3)Gal(b1-4)GlcNAc
In short: (§1)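 Arrays were curated from the Consortium for Functional Glycomics database, 3228 in total, and kept only where the protein sequence was available. Binding is expressed as a within-array Z-score. This score was averaged across arrays of the same protein sequence at different concentrations or buffers and across linkers, and negative values can be read as non-binding.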

[2] = molecular target: Fuc(a1-2)[GalNAc(a1-3)]Gal
In short: as §1

[3] = molecular target: Gal(a1-3)[Gal(a1-4)]Gal(b1-4)GlcNAc
In short: as §1

[4] = molecular target: Gal(b1-4)GalNAc(a1-3)[Fuc(a1-2)]Gal(b1-4)GlcNAc
In short: as §1

Gal3S(b1-3)GalNAc = molecular target: Gal3S(b1-3)GalNAc
In short: as §1

Gal3S(b1-4)GlcNAc = molecular target: Gal3S(b1-4)GlcNAc
In short: as §1

Gal4S(b1-4)GlcNAc = molecular target: Gal4S(b1-4)GlcNAc
In short: as §1

[5] = molecular target: GlcNAc(b1-4)GlcNAc(b1-4)GlcNAc
In short: as §1

[6] = molecular target: Man(a1-2)Man(a1-6)[Man(a1-3)]Man(a1-6)[Man(a1-2)Man(a1-2)Man(a1-3)]Man(b1-4)GlcNAc(b1-4)GlcNAc
In short: as §1

[7] = molecular target: Neu5Ac(a2-8)Neu5Ac(a2-3)[GalNAc(b1-4)]Gal(b1-4)Glc
In short: as §1

[8] = molecular target: Neu5Ac(a2-8)Neu5Ac(a2-8)Neu5Ac(a2-3)Gal(b1-4)Glc
In short: as §1

Neu5Gc(a2-3)Gal(b1-4)Glc = molecular target: Neu5Gc(a2-3)Gal(b1-4)Glc
In short: as §1

[9] = molecular target: Fuc(a1-2)Gal(b1-4)GlcNAc(b1-3)[Fuc(a1-2)Gal(b1-4)GlcNAc(b1-6)]GalNAc
In short: as §1

[10] = molecular target: Fuc(a1-2)Gal(b1-4)[Fuc(a1-3)]GlcNAc(b1-3)Gal(b1-4)[Fuc(a1-3)]GlcNAc(b1-3)Gal(b1-4)[Fuc(a1-3)]GlcNAc
In short: as §1

[11] = molecular target: Fuc(a1-2)[Gal(a1-3)]Gal(b1-4)[Fuc(a1-3)]GlcNAc
In short: as §1

[12] = molecular target: Fuc(a1-2)[GalNAc(a1-3)]Gal(b1-3)GlcNAc(b1-3)GalNAc
In short: as §1

[13] = molecular target: Fuc(a1-2)[GalNAc(a1-3)]Gal(b1-4)Glc
In short: as §1

[14] = molecular target: Fuc(a1-2)[GalNAc(a1-3)]Gal(b1-4)GlcNAc(b1-3)[Fuc(a1-2)[GalNAc(a1-3)]Gal(b1-4)GlcNAc(b1-6)]GalNAc
In short: as §1

[15] = molecular target: Fuc(a1-3)[Gal(b1-4)]Glc6S
In short: as §1

[16] = molecular target: Fuc(a1-3)[Gal3S(b1-4)]GlcNAc
In short: as §1

[17] = molecular target: Fuc(a1-3)[GalNAc(b1-4)]GlcNAc6S
In short: as §1

Gal(a1-3)Gal(b1-4)Glc = molecular target: Gal(a1-3)Gal(b1-4)Glc
In short: as §1

[18] = molecular target: Gal(a1-3)Gal(b1-4)GlcNAc(b1-6)GalNAc
In short: as §1

[19] = molecular target: Gal(b1-3)GalNAc(b1-4)Gal(b1-4)Glc
In short: as §1

[20] = molecular target: Gal(b1-3)GlcNAc(b1-2)Man(a1-3)[GlcNAc(b1-4)][Gal(b1-3)GlcNAc(b1-2)Man(a1-6)]Man(b1-4)GlcNAc(b1-4)GlcNAc
In short: as §1

[21] = molecular target: Gal(b1-3)[Fuc(a1-4)]GlcNAc(b1-3)Gal(b1-4)[Fuc(a1-3)]GlcNAc
In short: as §1

Gal(b1-4)Glc6S = molecular target: Gal(b1-4)Glc6S
In short: as §1

[22] = molecular target: Gal(b1-4)GlcNAc(b1-2)Man(a1-6)[Man(a1-3)]Man(b1-4)GlcNAc(b1-4)GlcNAc
In short: as §1

[23] = molecular target: Gal(b1-4)GlcNAc(b1-2)[Gal(b1-4)GlcNAc(b1-6)]Man(a1-6)[Gal(b1-4)GlcNAc(b1-2)Man(a1-3)]Man(b1-4)GlcNAc(b1-4)[Fuc(a1-6)]GlcNAc
In short: as §1

[24] = molecular target: Gal(b1-4)GlcNAc(b1-2)[Gal(b1-4)GlcNAc(b1-6)]Man(a1-6)[GlcNAc(b1-4)][Gal(b1-4)GlcNAc(b1-2)Man(a1-3)]Man(b1-4)GlcNAc(b1-4)GlcNAc
In short: as §1

[25] = molecular target: Gal(b1-4)GlcNAc(b1-3)Gal(b1-4)GlcNAc(b1-3)Gal(b1-4)GlcNAc(b1-3)Gal(b1-4)GlcNAc(b1-2)[Gal(b1-4)GlcNAc(b1-3)Gal(b1-4)GlcNAc(b1-3)Gal(b1-4)GlcNAc(b1-3)Gal(b1-4)GlcNAc(b1-6)]Man(a1-6)[Gal(b1-4)GlcNAc(b1-3)Gal(b1-4)GlcNAc(b1-3)Gal(b1-4)GlcNAc(b1-3)Gal(b1-4)GlcNAc(b1-2)Man(a1-3)]Man(b1-4)GlcNAc(b1-4)[Fuc(a1-6)]GlcNAc
In short: as §1

[26] = molecular target: Gal3S(b1-4)[Fuc(a1-3)]GlcNAc6S
In short: as §1

Gal3S6S(b1-4)GlcNAc6S = molecular target: Gal3S6S(b1-4)GlcNAc6S
In short: as §1

Gal4S6S(b1-4)GlcNAc = molecular target: Gal4S6S(b1-4)GlcNAc
In short: as §1

Gal6S(b1-3)GlcNAc6S = molecular target: Gal6S(b1-3)GlcNAc6S
In short: as §1

GalNAc(b1-4)GlcNAc = molecular target: GalNAc(b1-4)GlcNAc
In short: as §1

GalNAc(b1-4)GlcNAc6S = molecular target: GalNAc(b1-4)GlcNAc6S
In short: as §1

GalNAc6S(b1-4)GlcNAc = molecular target: GalNAc6S(b1-4)GlcNAc
In short: as §1

[27] = molecular target: GlcNAc(b1-2)Man(a1-3)[GlcNAc(b1-2)Man(a1-6)]Man(b1-4)GlcNAc(b1-4)GlcNAc
In short: as §1

B1: RegIIIgamma (Mus musculus), O09049 (protein)
chain: MLPRITITIMSWMLLSCLMLLSQVQGEVAKKDAPSSRSSCPKGSRAYGSYCYALFSVSKNWYDADMACQKRPSGHLVSVLSGAEASFLSSMIKSSGNSGQYVWIGLHDPTLGYEPNRGGWEWSNADVMNYINWETNPSSSSGNHCGTLSRASGFLKWRENYCNLELPYVCKFKA
glycan array binding signal (z-score) [1]: 0.632
glycan array binding signal (z-score) [2]: -0.258
glycan array binding signal (z-score) [3]: 0.491
glycan array binding signal (z-score) [4]: -0.228
glycan array binding signal (z-score) (Gal3S(b1-3)GalNAc): -0.134
glycan array binding signal (z-score) (Gal3S(b1-4)GlcNAc): -0.128
glycan array binding signal (z-score) (Gal4S(b1-4)GlcNAc): 1.17
glycan array binding signal (z-score) [5]: -0.185
glycan array binding signal (z-score) [6]: -0.06
glycan array binding signal (z-score) [7]: -0.133
glycan array binding signal (z-score) [8]: -0.163
glycan array binding signal (z-score) (Neu5Gc(a2-3)Gal(b1-4)Glc): -0.148

B2: AT1G73650(15) (Arabidopsis thaliana), F4HRY1 (protein)
chain: MGTVLDSHFLALTAIVTVIYQFIFFVITALFKFDQVTDFAGSTNFVILAVLTLVLKASWHFRQIVLTLLVVVWGLRLGIFLLMETRILQWGEDRRFDEQRGNIVRLIIFWTLQAVWVWTVSLPLTLVNASDGGGSLKPADVIGWTMETWVFGFLIEAAADQQKLSFKNSPENRGKWCDVGVWKYSRHPNYFGEMETLLWWGIFVAASPVLEGAEYLVIFGPLFLTLLLLFVSGIPLLEASADKKHGNSGAYRSYKKTTSPLILFPRGVYGNLPGWFKTVFLFEFPFYSRNLPQEGRLQNSKEKEVKDD
glycan array binding signal (z-score) [9]: 2.33
glycan array binding signal (z-score) [10]: -0.048
glycan array binding signal (z-score) [11]: -0.438
glycan array binding signal (z-score) [12]: 0.226
glycan array binding signal (z-score) [13]: -0.567
glycan array binding signal (z-score) [14]: -0.573
glycan array binding signal (z-score) [15]: 2.65
glycan array binding signal (z-score) [16]: 3.17
glycan array binding signal (z-score) [17]: -0.217
glycan array binding signal (z-score) (Gal(a1-3)Gal(b1-4)Glc): 3.4
glycan array binding signal (z-score) [18]: -0.542
glycan array binding signal (z-score) [3]: 3.43
glycan array binding signal (z-score) [19]: 3.21
glycan array binding signal (z-score) [20]: -0.213
glycan array binding signal (z-score) [21]: -0.287
glycan array binding signal (z-score) [4]: -0.354
glycan array binding signal (z-score) (Gal(b1-4)Glc6S): 2.95
glycan array binding signal (z-score) [22]: -0.586
glycan array binding signal (z-score) [23]: 1.65
glycan array binding signal (z-score) [24]: -0.494
glycan array binding signal (z-score) [25]: -0.173
glycan array binding signal (z-score) [26]: 1.88
glycan array binding signal (z-score) (Gal3S6S(b1-4)GlcNAc6S): 0.919
glycan array binding signal (z-score) (Gal4S(b1-4)GlcNAc): -0.333
glycan array binding signal (z-score) (Gal4S6S(b1-4)GlcNAc): -0.444
glycan array binding signal (z-score) (Gal6S(b1-3)GlcNAc6S): -0.282
glycan array binding signal (z-score) (GalNAc(b1-4)GlcNAc): 4.01
glycan array binding signal (z-score) (GalNAc(b1-4)GlcNAc6S): -0.402
glycan array binding signal (z-score) (GalNAc6S(b1-4)GlcNAc): 0.513
glycan array binding signal (z-score) [27]: -0.569
